{
  "source": "PubChem BioAssay AID743193",
  "about": "(National Center for Advancing Translational Sciences (NCATS), 2013)",
  "note": "Records with an inconclusive call do not appear. Activity calls are given as the source filed them. Calls come from the whole dose curve; as a rule, active = well fitted curve in the direction sought with a large enough effect; inconclusive = small, poorly fitted or top-dose-only effect, or another doubt; inactive = no such curve, though single readings can be large or run the other way.",
  "data": [
    {"target": "Glyceraldehyde-3-phosphate dehydrogenase (Oryctolagus cuniculus) (UniProt P46406)", "sequence (P46406 whole entry, looked up)": "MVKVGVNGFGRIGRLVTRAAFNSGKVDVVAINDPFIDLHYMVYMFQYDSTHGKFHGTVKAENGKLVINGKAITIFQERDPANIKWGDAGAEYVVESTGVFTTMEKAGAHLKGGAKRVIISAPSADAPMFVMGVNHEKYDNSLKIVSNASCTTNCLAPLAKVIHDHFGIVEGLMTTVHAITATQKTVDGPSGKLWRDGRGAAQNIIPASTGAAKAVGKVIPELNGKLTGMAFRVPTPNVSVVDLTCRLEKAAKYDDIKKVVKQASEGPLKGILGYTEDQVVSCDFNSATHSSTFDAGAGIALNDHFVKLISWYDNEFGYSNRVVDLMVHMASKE", "test": "Extended Characterization of HPGD Inhibitors: Counterscreen Against rGAPDH", "details": "rabbit GAPDH/diaphorase coupled resazurin fluorescence; series mostly up to 57.1 µM", "protocol": "The central role of HPGD is to inactivate prostaglandins such as prostaglandin E2 (PGE2) or prostaglandin D2 (PGD2). These prostaglandins are involved in a number of processes, including inflammation, differentiation, and cellular signaling, which makes HPGD an important target for pharmacological intervention. The counterscreen for non-specific dehydrogenase activity was conducted using a rabbit glyceraldehyde-3-phosphate dehydrogenase (rGAPDH; Sigma Aldrich, St. Louis, MO) coupled assay system. In this assay, the rGAPDH-catalyzed conversion of NAD+ to NADH is coupled downstream to an additional enzyme, diaphorase (Sigma Aldrich, St. Louis, MO), which reduces the non-fluorescent molecule, resazurin, to a red fluorescent product, resorufin, in an NADH-dependent fashion. Thus, rGAPDH activity leads to an increase in fluorescence at 598 nm, and inhibitors of the reaction lead to a decrease in resorufin production and a subsequent decrease in fluorescence. The change in fluorescence between 0 and 30 minutes was measured, and data were normalized to control columns representing maximum signal (all components) and background (no rGAPDH). The buffer consisted of 100mM triethanolamine, pH 7.6, 5mM MgCl2 and 0.01% Tween-20, and the assay was run in black, solid-bottom, non-tissue culture-treated Greiner plates. NIH Chemical Genomics Center [NCGC] NIH Molecular Libraries Probe Centers Network [MLPCN] MLPCN Grant: MH084681 Assay Submitter (PI): Structural Genomics Consortium\n3 uL of substrate buffer (final conc: 2 mM G3P, 1 mM NAD+, 0.1 mM resazurin, 0.1 mg/mL diaphorase) are added to the 1536-well plate before 23 nL of compound library is pinned into the well. Then, 1 uL of rGAPDH or 0x control (final conc: 2 nM and buffer only, resp.) are added and plate is immediate read for fluorescence on the ViewLux; ex 525, em 598, 1 second exposure, Bodipy Mirror), incubated for 30 at RT before a final read on the ViewLux with the same settings.", "values": [
      {"smiles": "COc1ccc(-n2cnc3cc(C(=O)N4CCCCC4)ccc32)cc1", "outcome": "inactive"},
      {"smiles": "Cc1cccc(-n2cnc3cc(C(=O)N4CCCC(C)(C)C4)ccc32)c1", "outcome": "inactive"},
      {"smiles": "Cc1cc(-c2nnc3n2CCCCC3)c(C)n1-c1ccc(Cl)c(Cl)c1", "outcome": "inactive"},
      {"smiles": "Cc1cccc(-n2cnc3cc(C(=O)N4CCCC(C(F)(F)F)C4)ccc32)c1", "note": "(centres undefined)", "outcome": "inactive"},
      {"smiles": "Cc1ccc(-n2c(C)cc(-c3nnc4n3CCCCC4)c2C)cc1", "outcome": "inactive"},
      {"smiles": "Cc1cc(-c2nnc3n2CCCCC3)c(C)n1-c1cccc(Cl)c1", "outcome": "inactive"},
      {"smiles": "O=C(c1ccc2c(c1)ncn2-c1cccc(Cl)c1)N1CCCCC1", "outcome": "inactive"},
      {"smiles": "O=C(c1ccc2c(c1)ncn2-c1cccc(C(F)(F)F)c1)N1CCCCC1", "outcome": "inactive"},
      {"smiles": "Cc1cc(-c2nnc3n2CCCCC3)c(C)n1-c1cccc(C(F)(F)F)c1", "outcome": "inactive"}
    ]}
  ]
}
